PLK1 PBD inh – Plk1 polo box domain binding inhibitors, primary screen, biochemical, fluorescence polarization; Serine/threonine-protein kinase PLK1 (Homo sapiens), P53350; Plk1 PBD phosphopeptide binding; inhibition, %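 (tested at about 20 µM)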; 97,000 tested, 0.13% active; AID 693, 2007; in the data active = inhibition above about 34%, passing the limit was not always enough
CYP2C19 act – human CYP2C19 activators, primary screen, biochemical, luminescence. recombinant CYP2C19, luciferin-H EGE luminescence; hits give high values; 0 = fully inhibited enzyme, 1 = untreated enzyme. activation factor at 5 µM. 96,000 tested, under 10 active;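 active = activation factor of at least 2 at 5 µM in the primary screen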
Target sequence (P33261 whole entry, looked up): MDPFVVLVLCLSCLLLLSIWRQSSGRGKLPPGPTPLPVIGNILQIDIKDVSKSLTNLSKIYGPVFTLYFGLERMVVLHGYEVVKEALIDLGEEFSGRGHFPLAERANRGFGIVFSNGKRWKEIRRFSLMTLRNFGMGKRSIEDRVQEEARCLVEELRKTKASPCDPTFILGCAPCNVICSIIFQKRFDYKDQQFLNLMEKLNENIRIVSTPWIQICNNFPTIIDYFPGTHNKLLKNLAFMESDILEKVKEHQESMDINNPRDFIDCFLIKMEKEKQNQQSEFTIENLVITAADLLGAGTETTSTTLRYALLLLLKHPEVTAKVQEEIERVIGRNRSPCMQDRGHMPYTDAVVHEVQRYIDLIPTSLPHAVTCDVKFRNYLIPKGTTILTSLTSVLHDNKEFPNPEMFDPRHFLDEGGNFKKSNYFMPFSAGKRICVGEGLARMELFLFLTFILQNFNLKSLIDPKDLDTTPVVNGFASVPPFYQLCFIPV
CYP2C9 inh – blockers of cytochrome P450 2C9 activity – biochemical, luminescence, ADME assay, primary screen. CYP2C9 Supersomes, luciferin-H conversion. 96,000 tested, 20% active. inhibition, % at 5 µM. AID 777, 2007. P11712;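 active = blocking of liver enzyme CYP2C9 beyond about 50% at 5 µM, limit read from the data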
CYP2C19 inh – blockers of cytochrome P450 2C19 activity – biochemical, luminescence, ADME assay, primary screen; P33261; CYP2C19 Supersomes, luciferin-H EGE luminescence, 30 min; inhibition, % at 5 µM; 96,000 tested, 21% active; AID 778, 2007;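 active = CYP2C19 inhibition above a set limit at 5 µM in the primary screen, cut at about 50% in these data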
CYP2C9 activ – human CYP2C9 activators, primary screen, biochemical, luminescence | Cytochrome P450 2C9 (Homo sapiens), P11712 | AID 1024, 2008 | recombinant CYP2C9, luciferin-H conversion; hits give high values; factor 1 = untreated enzyme, 0 = blocked | 96,000 tested, 1.4% active | activation factor at 5 µM;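 active = activation factor of 2 or more for CYP2C9 at a 5 µM dose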
PLK1 kinase inh – human PLK1 kinase inhibitors, primary screen, biochemical, TR-FRET; Serine/threonine-protein kinase PLK1 (Homo sapiens), P53350; recombinant PLK1 kinase, TR-FRET peptide phosphorylation; inhibition, % at 10 µM; 97,000 tested, 0.53% active;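 active = inhibition of 50% or more in the single-concentration screen; inactive = inhibition below 50%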
A number is an active result. In the library only some 28% were active in any assay of this set; here they are far more common.

For CC(C)[C@H](NC(=O)c1ccccc1)C(=O)OCC(=O)c1ccc2c(c1)NC(=O)CO2 the results were PLK1 PBD inh inactive, CYP2C19 act inactive, CYP2C9 inh inactive, CYP2C19 inh 52, CYP2C9 activ inactive and PLK1 kinase inh inactive.
Screening O=C(Nc1ccccc1)N1CCN(c2ccccn2)CC1 returned PLK1 PBD inh inactive, CYP2C19 act inactive, CYP2C9 inh inactive, CYP2C19 inh inactive, CYP2C9 activ inactive and PLK1 kinase inh inactive.
`O=C(C1CC1)n1cc(C(=S)N2CCOCC2)c2ccccc21` gave PLK1 PBD inh inactive, CYP2C19 act inactive, CYP2C9 inh inactive, CYP2C19 inh inactive, CYP2C9 activ inactive and PLK1 kinase inh inactive.
CCOC(=O)c1cccnc1SC(CC)C(=O)NCc1ccco1 (stereo not given) was read as PLK1 PBD inh inactive, CYP2C19 act inactive, CYP2C9 inh 70, CYP2C19 inh 68, CYP2C9 activ inactive and PLK1 kinase inh inactive.
`CCOc1ccc(NC(=O)C2CCC(C)(C(=O)O)C2(C)C)cc1` (stereo not given) gave PLK1 PBD inh inactive, CYP2C19 act inactive, CYP2C9 inh inactive, CYP2C19 inh inactive, CYP2C9 activ inactive and PLK1 kinase inh inactive.
N#CCCn1cc(C(CC(=O)c2ccccc2)C(=O)O)c2ccccc21 (stereo not given) was read as PLK1 PBD inh inactive and PLK1 kinase inh inactive.
`N#Cc1cn(CC(=O)N2CCc3ccccc3C2)c2ccccc12` gave PLK1 PBD inh inactive and PLK1 kinase inh inactive.
For CCCCC(C(=O)O)C(C)CC(=O)Nc1ccn(-c2ccccc2)n1 (stereo not given) the results were PLK1 PBD inh inactive, CYP2C19 act inactive, CYP2C9 inh inactive, CYP2C19 inh inactive, CYP2C9 activ inactive and PLK1 kinase inh inactive.
`Cc1cc(C)c(C#N)c(SCC(O)CS(=O)(=O)Cc2ccccc2)n1` (stereo not given) gave PLK1 PBD inh inactive, CYP2C19 act inactive, CYP2C9 inh 72, CYP2C19 inh 97, CYP2C9 activ inactive and PLK1 kinase inh inactive.
CCn1nc(NC(=O)c2cccnc2)c2cc3ccccc3nc21 was read as PLK1 PBD inh inactive, CYP2C19 act inactive, CYP2C9 inh 62, CYP2C19 inh inactive, CYP2C9 activ inactive and PLK1 kinase inh inactive.
For COC(=O)C1=C(C)NC(C)=C(C(=O)OC)C1C(=O)OCCN1C(=O)c2ccccc2C1=O the results were PLK1 PBD inh inactive, CYP2C19 act inactive, CYP2C9 inh 70.8, CYP2C19 inh 80.2, CYP2C9 activ inactive and PLK1 kinase inh inactive.
`Cn1c(=O)c2c(SCC(=O)Nc3ccc4c(c3)OCCO4)nc(CC(C)(C)C)nc2n(C)c1=O` gave PLK1 PBD inh inactive, CYP2C19 act inactive, CYP2C9 inh 74.1, CYP2C19 inh 59.4, CYP2C9 activ inactive and PLK1 kinase inh inactive.
Screening Cc1nn(-c2nc3ccccc3s2)c(N)c1Sc1ccc(F)cc1 returned PLK1 PBD inh inactive, CYP2C19 act inactive, CYP2C9 inh 85, CYP2C19 inh inactive, CYP2C9 activ inactive and PLK1 kinase inh inactive.
`CCN(CC(N)=O)S(=O)(=O)c1ccc(Br)cc1` gave PLK1 PBD inh inactive, CYP2C19 act inactive, CYP2C9 inh inactive, CYP2C19 inh inactive, CYP2C9 activ inactive and PLK1 kinase inh inactive.
Screening CC(C)C(NC(=O)c1ccco1)C(=O)NCC(c1ccco1)N(C)C (stereo not given) returned PLK1 PBD inh inactive, CYP2C19 act inactive, CYP2C9 inh inactive, CYP2C19 inh inactive, CYP2C9 activ inactive and PLK1 kinase inh inactive.
`CCOC(=O)/C(C#N)=C/c1ccc(-c2ccsc2C(=O)OC)o1` gave PLK1 PBD inh inactive, CYP2C19 act inactive, CYP2C9 inh inactive, CYP2C19 inh inactive, CYP2C9 activ inactive and PLK1 kinase inh inactive.
CNC(=O)c1ccc(OCc2ccccc2)c(OC)c1 was read as PLK1 PBD inh inactive, CYP2C19 act inactive, CYP2C9 inh inactive, CYP2C19 inh inactive, CYP2C9 activ inactive and PLK1 kinase inh inactive.
`O=C(Nc1ccccc1Cl)N1CCN(c2ncccn2)CC1` gave PLK1 PBD inh inactive, CYP2C19 act inactive, CYP2C9 inh inactive, CYP2C19 inh 85, CYP2C9 activ inactive and PLK1 kinase inh inactive.
For CCOC(=O)c1ccc(NC(=O)c2ccccc2)cc1 the results were PLK1 PBD inh inactive, CYP2C19 act inactive, CYP2C9 inh inactive, CYP2C19 inh inactive, CYP2C9 activ inactive and PLK1 kinase inh inactive.
O=C1OCCC1Sc1nc(-c2ccccc2)cs1 (stereo not given) was read as PLK1 PBD inh inactive, CYP2C19 act inactive, CYP2C9 inh inactive, CYP2C19 inh 87, CYP2C9 activ 2.1 and PLK1 kinase inh inactive.
For O=C(CSc1n[nH]c(-c2cccnc2)n1)Nc1ccccc1 the results were PLK1 PBD inh inactive and PLK1 kinase inh inactive.
`COc1ccc(NC(=O)c2ccc(-n3cccn3)nc2)c(OC)c1` gave PLK1 PBD inh inactive, CYP2C19 act inactive, CYP2C9 inh inactive, CYP2C19 inh inactive, CYP2C9 activ inactive and PLK1 kinase inh inactive.
Screening CC(=O)c1cc2c(cc1NC(=O)CSc1nnc(C)s1)OCO2 returned PLK1 PBD inh inactive, CYP2C19 act inactive, CYP2C9 inh inactive, CYP2C19 inh inactive, CYP2C9 activ inactive and PLK1 kinase inh inactive.
c1ccc(Cc2nnc3sc(-c4ccco4)nn23)cc1 was read as PLK1 PBD inh inactive, CYP2C19 act inactive, CYP2C9 inh inactive, CYP2C19 inh 91, CYP2C9 activ inactive and PLK1 kinase inh inactive.
`CCOC(=O)c1[nH]c2ccccc2c1NC(=O)NC1CCCCC1` gave PLK1 PBD inh inactive, CYP2C19 act inactive, CYP2C9 inh 55, CYP2C19 inh inactive, CYP2C9 activ inactive and PLK1 kinase inh inactive.
For O=C(N1CCOCC1)C(F)(F)C(=O)N1CCOCC1 the results were PLK1 PBD inh inactive, CYP2C19 act inactive, CYP2C9 inh inactive, CYP2C19 inh inactive, CYP2C9 activ inactive and PLK1 kinase inh inactive.
COc1cc(OC)c(OC)cc1/C=N/NC(=O)c1cc(-c2cccn2C)n[nH]1 was read as PLK1 PBD inh inactive, CYP2C19 act inactive, CYP2C9 inh inactive, CYP2C19 inh inactive, CYP2C9 activ inactive and PLK1 kinase inh inactive.
`Cc1cc2c(nn1)CCc1nonc1-2` gave PLK1 PBD inh inactive, CYP2C19 act inactive, CYP2C9 inh inactive, CYP2C19 inh inactive, CYP2C9 activ inactive and PLK1 kinase inh inactive.
`O=C(Cn1c(-c2cscn2)nc2ccccc21)Nc1cc(F)ccc1F` gave PLK1 PBD inh inactive, CYP2C19 act inactive, CYP2C9 inh inactive, CYP2C19 inh 64, CYP2C9 activ inactive and PLK1 kinase inh inactive.
CCOC(=O)C1=C(C)NC(C)=C(C(=O)OCC)C1C(=O)OCC(=O)NC(C)C was read as PLK1 PBD inh inactive, CYP2C19 act inactive, CYP2C9 inh 85, CYP2C19 inh 84, CYP2C9 activ inactive and PLK1 kinase inh inactive.

Source: PubChem BioAssay
